CBFb-RUNX1 inh: CBF-beta/RUNX1 interaction disruption; AlphaScreen CBFb-His/RUNX1-biotin binding, biochemical; Potency, µM (titrated, usually from 59.8 µM), for the others: at the top dose activity, negative = inhibition, actives largely listed as inhibitors; AID 1477; 230,000 tested, under 10 active; note: % of control where 0% means no effect
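Bead-based AlphaScreen assay; binding partners His-tagged CBF-beta and biotinylated RUNX1 at 30 nM each. Compound exposure 15 min after a 20-min protein preincubation; bead step 90 min; all steps at room temperature.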
Tau fibril ThT: inhibitors of human tau fibril formation, thioflavin T binding; recombinant tau K18 P301L, heparin-induced fibrillization, ThT fluorescence; actives 2.1% (n = 270,000); P10636; Potency, µM (series often up to 57.4 µM), without a hit: at the top dose activity, negative = inhibition, actives largely listed as inhibitors; note: potency is the fitted concentration of half-maximal effect; % is set by controls: 0 for no effect and ±100 for the full control effect; nearly all actives have a fitted effect of over 55% in size
Target sequence (P10636 561-689 P618L limits assumed): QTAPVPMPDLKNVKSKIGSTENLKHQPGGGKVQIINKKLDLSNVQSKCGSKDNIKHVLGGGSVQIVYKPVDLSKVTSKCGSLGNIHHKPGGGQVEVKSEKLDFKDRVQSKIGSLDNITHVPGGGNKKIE
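Aggregation was driven by heparin (20 uM final) acting on recombinant tau […] bearing P301L in 100 mM sodium acetate pH 7; fibrils were detected with Thioflavin T.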
Tau fluor cs: counter-screen for tau fibril formation inhibitors. actives 0.93% (n = 280,000). Potency, µM (top dose mostly 57.7 µM), for the others: top-dose activity change, negative = decrease. tau K18 P301L (four-repeat tau fragment) Alexa594 fluorescence, heparin fibrillization; note: potency is the fitted concentration of half-maximal effect; % is set by controls: 0 for no effect and ±100 for the full control effect; nearly all actives have a fitted effect of over 55% in size
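Human K18 P301L tau (15 uM unlabeled plus 0.24 uM Alexa 594-labeled, final) in 100 mM sodium acetate pH 7 was mixed with compound and 20 uM heparin and incubated 6 hr at 37 C.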
JMJD2E inh: blocks human JMJD2E demethylase activity; AID 2147; Potency, µM (top dose mostly 57.1 µM), for the others: at the highest dose activity change, negative = inhibition, actives largely listed as inhibitors; JMJD2E catalytic domain, FDH-coupled NADH fluorescence (FDH is formaldehyde dehydrogenase); B2RXH2; actives 1.6% (n = 230,000); active = well fitted inhibition curve with a large enough effect, not every such curve was filed as active; inconclusive = small, poorly fitted or top-dose-only effect, or another doubt; inactive = no such curve, though single readings can be large or run the other way;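 note: potency is the fitted concentration of half-maximal effect; 0% = wells with enzyme and -100% = buffer wells without enzyme; nearly all actives have a fitted effect of over 50% in size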
Target sequence (B2RXH2 1-337 limits assumed): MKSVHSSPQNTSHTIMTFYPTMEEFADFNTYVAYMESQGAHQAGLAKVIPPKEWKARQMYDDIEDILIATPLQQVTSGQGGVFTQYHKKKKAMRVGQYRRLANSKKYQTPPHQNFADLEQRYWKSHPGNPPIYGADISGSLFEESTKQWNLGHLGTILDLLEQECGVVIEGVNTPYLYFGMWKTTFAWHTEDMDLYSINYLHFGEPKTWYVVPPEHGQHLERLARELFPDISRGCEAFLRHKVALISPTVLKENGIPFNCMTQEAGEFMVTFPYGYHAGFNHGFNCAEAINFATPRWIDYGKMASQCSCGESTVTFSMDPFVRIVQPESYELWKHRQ
Tau fibril FP: blocks human tau fibril formation measured by polarization; K18 P301L tau heparin fibrillization, Alexa594 FP, 6 h; Potency, µM (titrated, usually from 57.7 µM), for the others: at the highest dose activity, negative = inhibition, usual class: inhibitors; actives 0.39% (n = 280,000); AID 1468; note: potency is the fitted concentration of half-maximal effect; % is set by controls: 0 for no effect and ±100 for the full control effect; nearly all actives have a fitted effect of over 55% in size
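Compound effects on tau fibrillization are measured by Alexa 594 fluorescence polarization (ex 555, em 632 nm). K18 P301L tau is used at 15 uM with 0.24 uM labeled tracer, and 20 uM heparin induces aggregation over 6 hr at 37 C.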
Lamin A splicing: modulators of lamin A splicing | actives 0.01% (n = 200,000) | Potency, µM (top dose mostly 46.1 µM), for inactives: at the top dose ratio change, negative = inhibition, usual class: inhibitors | HeLa LMNA splicing GFP/RFP minigene ratio, 48 h | AID 1487; active = well fitted inhibition curve with a large enough effect in the signal ratio, with a control signal flat, not every such curve was filed as active; inconclusive = small, poorly fitted or top-dose-only effect, or effect the other way, or a change in a side signal; the % refers to the signal ratio; note: potency is the fitted concentration of half-maximal effect; % is set by controls: 0 for no effect and ±100 for the full control effect
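S3 HeLa stable clones carrying a lamin A-EGFP splicing minigene plus DsRed2 were seeded at 600 cells/well in Opti-MEM with 2% FBS, pin-dosed and incubated 48 h at 37°C. Acumen cytometry (488 nm) gave the GFP/RFP total-intensity ratio.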
Numbers without * were called inactive; u = inconclusive; x = no result given; [ ] = another dose, or the depositor's remark. Rows were chosen to be rich in hits. Some 3.2% of all compounds tested hit in one or more screens of this group. Unless noted, calls come from the whole dose curve; as a rule, active = well fitted curve in the direction sought with a large enough effect; inconclusive = small, poorly fitted or top-dose-only effect, or another doubt; inactive = no such curve, though single readings can be large; an effect the other way counts as inactive or inconclusive.

SMILES	CBFb-RUNX1 inh	Tau fibril ThT	Tau fluor cs	JMJD2E inh	Tau fibril FP	Lamin A splicing
CCC(C)S(=O)(=O)c1oc(-c2cccs2)nc1S(=O)(=O)c1ccccc1 (stereo unspecified)	x	9%	-12%	x	-16%	x
CC(C)(Oc1ccc(Br)cc1)C(=O)Nc1cc(-c2nc3ccccc3[nH]2)ccc1Cl	x	-1%	u	x	16µM*	x
NC(=O)NC(=O)COC(=O)c1ccc(Cl)c(S(=O)(=O)N(Cc2ccccc2)c2ccc(Cl)cc2)c1	-18%	-7%	u	-10%	11µM*	u
Cc1ccc(N2CCN(S(=O)(=O)c3ccc(F)c(C(=O)Nc4ccc(Cl)cc4Cl)c3)CC2C)cc1 (stereo unspecified)	x	-10%	-25%	x	0%	12%[46 µM]
COCCN=c1scc(-c2ccc3c(c2)NC(=O)CO3)n1/N=C(\C)c1ccc(O)cc1	-24%	14µM*	14µM*[quencher]	-24%	u	x
CCS(=O)(=O)c1ncc(Cl)c(C(=O)Nc2c(C(=O)Nc3cccc(C)c3)oc3ccccc23)n1	x	4µM*	u	x	-11%	x
Cc1nn(C)c(N)c1[N+](=O)[O-]	15%	-4%	-6%	5%	6%	-8%[46 µM]
O=C(CSc1nc(=O)n(CCN2CCOCC2)c2c1CCC2)Nc1ccccc1	x	3%	4%	x	-12%	6%[46 µM]
CC(=O)c1cccc(Nc2ccc3cc(S(=O)(=O)N4CCCC4)ccc3n2)c1	x	6%	u	x	u	x
C/C(=C\COc1c2ccoc2cc2oc(=O)ccc12)CCC(O)C(C)(C)O (stereo unspecified)	3%	x	x	x	x	x
Cc1cc(C)c(C#N)c(Cl)n1	-2%	2%	-1%	2%	-3%	-16%
Cc1c(C(=O)N2CCC(C)CC2)c(S(=O)(=O)NCc2ccccc2)c(C)n1C	x	4%	4%	x	-1%	-2%[46 µM]
CC(C)CCCC(C)CCCC(C)CCCC(C)C(=O)O (stereo unspecified)	-3%	x	x	x	x	x
CN1CCN(C2=C(Cl)C(=O)N(c3ccc(Cl)c(Cl)c3)C2=O)CC1	3%	14µM*	-28%	0%	u	u
CC(=O)O[C@@H]1C(CO[Si](C)(C)C(C)(C)C)=C(Br)C(=O)[C@@H]2O[C@]12C	-1%	28µM*	-26%	-17%	u	x
Cn1cccc1/C=N/NC(=O)C(O)c1ccccc1 (stereo unspecified)	-2%	x	14%[11.6 µM]	25µM*	5%[11.6 µM]	x
Cn1c(=O)c(N)c2c3c(c(Br)ccc31)C(=O)c1ccccc1-2	u	14µM*	u	25µM*	-13%	x
COc1cc(/C=C/c2ccc3cccc([N+](=O)[O-])c3n2)ccc1OCC(=O)O	14%	u	-3%	-3%	7%	u
CCOc1ccc(C2Sc3ccccc3NC3=C2C(=O)OC3)cc1 (stereo unspecified)	-2%	4%	u	-9%	u	u
CC1(OC(=O)c2ccc(Cl)nc2)C(=O)C=c2cc(-c3ccsc3)ncc2=C1OC(=O)C1CCCC1 (stereo unspecified)	11%[13.1 µM]	4%[11.5 µM]	0%[11.6 µM]	-1%[11.4 µM]	-6%[11.6 µM]	5%[9.22 µM]
COc1ccc2[nH]c(=O)c(CNc3ccc(C)cc3C)cc2c1	8%	u	-30%	u	-20%	x
CCOC(=O)CCN1C(=O)[C@H]2[C@@H]3[C@H](O)C=CC(=O)[C@H]3CC[C@H]2C1=O	17%[13.1 µM]	-11%[11.5 µM]	-10%[11.6 µM]	x	-8%[11.6 µM]	x
CCOC(=O)C1=C(c2ccccc2)O/C(=C(\C(=O)OC)C(F)(F)F)S1	3%	-5%	-9%	u	-3%	6%
Oc1ccc(/C=N/Nc2cc(N3CCCC3)nc(N3CCCC3)n2)cc1	-1%	u	18µM*[quencher]	u	3%	-12%
CN1CCc2c(sc3c2C(=O)NC(c2cccs2)N3)C1 (stereo unspecified)	-9%	13µM*	-18%	u	u	-4%
SMILES	CBFb-RUNX1 inh	Tau fibril ThT	Tau fluor cs	JMJD2E inh	Tau fibril FP	Lamin A splicing
CCN(Cc1ccccc1)S(=O)(=O)c1cc(Br)cc2c1N(C(=O)C1CC1)CC2	x	u	u	x	4%	x
CC[C@H](C)[C@H](NC(=O)[C@H](CC(=O)O)NC(=O)[C@H](CC(C)C)NC(=O)[C@H](NC(C)=O)C(c1ccccc1)c1ccccc1)C(=O)N[C@H](C(=O)N[C@@H](Cc1c[nH]c2ccccc12)C(=O)O)[C@@H](C)CC	6%	x	x	x	x	x
CC1=CC(=Nc2c(C)n(C)n(-c3ccccc3)c2=O)C=CC1=O	-27%	3.2µM*	u	1.8µM*	10µM*	x
CC(=O)O[C@@H]1CC[C@@]2(C)[C@H](C1)[C@H](OC(C)=O)C[C@@H]1[C@@H]2C[C@H]2[C@@H]3CN4C[C@H](C)CC[C@H]4[C@H](C)[C@H]3CC[C@@]12O	-1%	x	x	x	x	x
COc1ccc(C2=CC3=C(Br)C(=O)C(C)(OC(=O)c4ccc(Cl)nc4)C(=O)C3=CO2)cc1 (stereo unspecified)	-6%	28µM*	u	-4%	u	x
COc1ccc(-c2[nH]ncc2N=Nc2ccccc2)cc1	-17%	16µM*	u	-14%	u	u
Oc1ccc(C2CNCc3sccc32)cc1O (stereo unspecified)	19%	u	-12%	25µM*	-4%	u
COc1ccc(-c2nn(C)c3sc(C(=O)NCCN(C)C)cc23)cc1OC	x	-13%	-24%	x	-1%	x
COc1ccc(OC)c(NC(=S)N(CCc2c(C)[nH]c3ccccc23)Cc2cccs2)c1	4%[2.36 µM]	-13%	7.1µM*[quencher]	3%	3%	u
CCN(CC)S(=O)(=O)c1nnc(NC(=O)c2ccc(C(C)C)cc2)s1	x	u	u	x	-23%	u
CC(=O)N[C@@H](CSC(=O)[C@]1([C@@H](O)C(C)C)NC(=O)[C@H](C)[C@@H]1O)C(=O)O	14%[13.1 µM]	-16%[11.5 µM]	-10%[11.6 µM]	x	0%[11.6 µM]	x
c1ccc(-c2nnc(-c3ccccn3)s2)nc1	u	u	1%	2.8µM*	16%	x
CC(C)CCNC(=O)CCn1c(=O)c2cccn2c2cccnc21	x	-1%	-1%	x	1%	x
CCCC(=O)N1CCN(c2ccc(NC(=O)c3ccc([N+](=O)[O-])o3)cc2Cl)CC1	-3%	13µM*	-27%	-9%	u	x
CN(C(=S)Nc1ccc(SC(F)F)cc1)c1ccc(O)cc1	-15%	2.5µM*	u	u	u	u
COc1cc2c(Cc3c4c5c(cc(OC)c(OC)c5c5c(OC)c(OC)ccc35)CCN4C)c3c4c(cc(OC)c(OC)c4c2cc1OC)CCN3C	u	u	u	u	-4%	x
Cn1c(O)c(N=Nc2ccc(F)cc2)c2ccccc21	-6%	13µM*	-12%	-25%	-6%	15%[46 µM]
COc1cc(C)c2c(c1C=O)Oc1c(c(C)c(O)c3c1C(O)OC3=O)OC2=O (stereo unspecified)	u	14µM*	u	u	25µM*	10%
O=C(Nc1cc(Cl)cc(Cl)c1)c1ccc(F)c(S(=O)(=O)NC2CCCC2)c1	x	1%	u	x	10µM*	u
Cn1c(/C=C(\C#N)C(N)=S)ccc1-c1ccc(Br)cc1	-16%	1µM*	-28%	2%	4%	36%[46 µM]
